A selection: hits, their analogues and other compounds. The true share with any hit is near 18%.
TDP1 cell CPT: growth inhibition of DT40 Tdp1-/-;hTDP1 cells with camptothecin (screen for TDP1 inhibitors) | 420,000 compounds, 12% hits | chicken DT40 Tdp1-/-;hTDP1 cells + 20 nM CPT, ATP luminescence, 48 h | Potency, µM (doses to about 46.2 µM), without a hit: at the top dose activity change, negative = growth inhibition, usual class: inhibitors; note: nearly all actives have a fitted effect of over 55% in size
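Chicken DT40 Tdp1-/- cells stably complemented with human TDP1 were seeded at 400 cells/well in medium containing 20 nM camptothecin, exposed to pin-transferred compounds, and grown at 37 °C for at least 48 hr. Viability was read as ATP luminescence.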
PLK1 PBD block: PLK1 (human) polo-box domain binding inhibition; 360,000 compounds, 2.8% hits; Plk1 PBD binding of FITC phosphopeptide, fluorescence polarization; P53350; Potency, µM, for the others: max response, negative = inhibition, hits mostly inhibitors; note: series mostly up to about 57 µM; nearly all actives have a fitted effect of over 65% in size
KAT2A inh: inhibitors of human GCN5L2 histone acetyltransferase | Q92830 | Potency, µM (titrated, usually from 58.9 µM), inactives show at the highest dose activity change, negative = inhibition, actives largely listed as inhibitors | GCN5L2 HAT assay, ThioGlo1 CoA-SH fluorescence | AID 504327 | 390,000 compounds, 0.21% hits
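GCN5L2 (20nM final) in 50mM HEPES, 0.1mM EDTA pH 7.5, 0.01% Tween-20 was preincubated 15 min at room temperature with compound, then given ThioGlo1 (50uM), H3(1-25) peptide (75uM) and acetyl-CoA (70uM); CoA-thiol fluorescence (Ex340/Em540) was read at 0 and 20 min.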
TDP1 cell noCPT: qHTS for Inhibitors of human tyrosyl-DNA phosphodiesterase 1 (TDP1): qHTS in cells in absence of CPT; DT40 Tdp1-/- hTDP1 cells, no CPT, ATP luminescence, 48 h; Potency, µM (titrated, usually from 46.2 µM), for inactives: top-dose activity change, negative = growth inhibition, hits mostly inhibitors; 420,000 compounds, 15% hits; AID 686978, 2013; note: nearly all actives have a fitted effect of over 55% in size
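Luminescent ATP content (CellTiter-Glo) served as the growth readout. Knockout chicken DT40 cells expressing human TDP1 were exposed to compounds without camptothecin for a minimum 48 hr at 37 °C.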
TDP1 block: blocks human tyrosyl-DNA phosphodiesterase 1 | recombinant TDP1, AlphaScreen DNA substrate cleavage | Potency, µM (top dose mostly 130 µM), for the others: at the top dose activity change, negative = inhibition, most hits filed as inhibitors | Q9NUW8 | AID 485290 | 350,000 compounds, 0.28% hits; note: nearly all actives have a fitted effect of over 40% in size
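E. coli-derived human Tdp1, 1 nM final. Cpd preinc 15 min RT; substrate 15 nM final, 5 min RT; AS bead mix 10 ug/ml final, 10 min RT. Signal loss = tyrosine-FITC cleavage. No-enzyme wells = max signal.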
VDR inhibitor: vitamin D3 receptor (human) inhibition; P11473; VDR-SRC2-3 peptide fluorescence polarization, 2 h; Potency, µM, without a hit: max response, negative = inhibition, actives largely listed as inhibitors; 400,000 compounds, 0.93% hits
Target sequence (P11473 whole entry, looked up): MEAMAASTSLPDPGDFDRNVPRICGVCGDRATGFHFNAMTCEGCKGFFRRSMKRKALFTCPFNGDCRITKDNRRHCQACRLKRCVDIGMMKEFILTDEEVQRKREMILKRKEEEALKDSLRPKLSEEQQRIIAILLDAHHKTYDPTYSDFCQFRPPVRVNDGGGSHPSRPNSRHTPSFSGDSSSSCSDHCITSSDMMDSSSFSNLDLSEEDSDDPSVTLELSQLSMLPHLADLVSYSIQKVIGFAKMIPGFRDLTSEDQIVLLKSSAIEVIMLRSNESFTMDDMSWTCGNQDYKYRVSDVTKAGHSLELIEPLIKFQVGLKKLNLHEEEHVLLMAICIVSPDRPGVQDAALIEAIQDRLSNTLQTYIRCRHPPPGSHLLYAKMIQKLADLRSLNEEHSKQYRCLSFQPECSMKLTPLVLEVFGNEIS
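Fluorescence polarization assay measuring small-molecule disruption of VDR binding to the coregulator peptide SRC2-3. Compounds were pin-transferred (23 nl) into the reagent mix and incubated 2 h at room temperature before reading.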
Numbers without * were called inactive; ? = inconclusive; nt = no result shown; [ ] = remark or other dose. Calls come from the whole dose curve; as a rule, active = well fitted curve in the direction sought with a large enough effect; inconclusive = small, poorly fitted or top-dose-only effect, or another doubt; inactive = no such curve, though single readings can be large; an effect the other way counts as inactive or inconclusive. % is set by controls: 0 for no effect and ±100 for the full control effect; potency is the fitted concentration of half-maximal effect.

SMILES | TDP1 cell CPT | PLK1 PBD block | KAT2A inh | TDP1 cell noCPT | TDP1 block | VDR inhibitor
COC(=O)N1CCC2(CC1)CN(c1cccc(-c3ccccc3)c1)C2 | -29.8% | nt | -11.0% | 18.4µM* | nt | -12.7%
COc1cccc(-c2nnc3n2N=C(c2c(OC)cccc2OC)CS3)c1 | nt | nt | nt | nt | 12.1% | nt
CC(=O)N1N=C(c2cccc([N+](=O)[O-])c2)OC1c1cccc(Br)c1 (stereo not drawn) | -3.7% | -11.8% | -12.9% | ? | 2.4% | 11.7%
CCCN1Cc2cccc(C(=O)Nc3ccc(OC)cc3OC)c2C1=O | ? | nt | -0.6% | 23.1µM* | 7.0% | -4.1%
CC(NCC(O)COc1ccc(Br)cc1)c1ccccc1 (stereo not drawn) | ? | -8.4% | -3.8% | ? | 1.8% | ?
CCOC(=O)[C@]12CCC=C1N(Cc1ccccc1)C(=O)[C@H](CC(=O)NCCC(C)C)C2 | 20.6µM* | -11.6% | nt | ? | nt | nt
COC(=O)C1CCN(Cc2ccc3c(c2)CN(C(=O)C2Cc4ccccc4O2)CCO3)CC1 (stereo not drawn) | 17.1%[9.04 µM] | nt | nt | -14.5% | nt | nt
COc1cc(-c2nnc(SCc3c(F)cccc3Cl)o2)cc(OC)c1OC | ? | -14.5% | -13.3% | 25.9µM* | 3.3% | -5.0%
C[C@H](O)[C@@H]1C(=O)N2CCc3c([nH]c4ccccc34)[C@@H]2C[C@@H]1N(C)C(=O)c1cc(Cl)cc(Cl)c1 | 23.1µM* | 1.6% | nt | 18.4µM* | nt | nt
CCCCNc1nccnc1-c1cccc(C=O)c1 | 18.4µM* | -4.7% | nt | ? | nt | nt
COc1ccc(NC(=O)Cn2nnc(-c3ccccc3NC(=O)c3cccs3)n2)cc1 | ? | -1.5% | -11.7% | ? | 8.4% | 5.0%
CC1C(O)=C(c2nc3ccccc3[nH]2)C(=N)N1c1ccccc1 (stereo not drawn) | ? | -7.4% | -6.4% | 20.6µM* | 9.1% | 0.4%
Oc1ccc2ccccc2c1C=NC1CCCCC1 | ? | ? | -14.9% | -27.9% | 5.4% | -14.1%
Cc1cc(C)cc(N=c2c([N+](=O)[O-])nn(-c3ccc4c(c3)OCCO4)n2O)c1 | 2.59µM* | -4.2% | -13.6% | 2.91µM* | 10.5% | -5.7%
COc1ccc(NC(=O)C2=C(C)Nc3nc(SCc4ccc(C)cc4C)nn3C2c2cccc(OC)c2OC)cc1 (stereo not drawn) | -10.5% | nt | 11.5% | -19.5% | 2.6% | 4.7%
COCCNc1nc(NCc2cc(-c3ccc(OC)cc3)no2)c2sccc2n1 | ? | 6.3% | nt | 18.4µM* | nt | nt
CCOC(=O)c1cc(S(=O)(=O)Nc2cc(OC)ccc2OC)[nH]n1 | ? | nt | -2.2% | ? | -0.6% | 12.7%
O=C(Nc1cc(S(=O)(=O)N2CCOCC2)ccc1N1CCOCC1)c1ccccc1[N+](=O)[O-] | 2.5% | -11.7% | -2.1% | 6.0% | 0.8% | 6.6%
N=c1oc2ccc3ccccc3c2cc1-c1nc(-c2ccccc2)cs1 | ? | ? | -1.6% | ? | 5.4% | -8.3%
Cc1ccc(NC(=O)CC(C)S(=O)(=O)c2ccc3c(c2)NC(=O)CO3)cc1C (stereo not drawn) | ? | 23.8µM* | -5.8% | ? | 4.6% | -2.3%
Cc1cccc(NC(=O)c2cc(S(=O)(=O)N(C)c3ccc(F)cc3)ccc2Cl)n1 | ? | -2.5% | -24.5% | 8.2µM* | nt | -22.9%
COCCCC1CCN(C(=O)c2cc(COc3ccc(C)nc3)on2)CC1 | 18.4µM* | 3.4% | -4.4% | 10.3µM* | 4.8% | 12.8%
O=C(C[n+]1ccncc1Cl)c1ccc(F)cc1 | 1.3% | nt | nt | -25.3% | nt | nt
COc1ccc(C2CC(=O)N3CN(Cc4ccco4)CSC3=C2C#N)cc1 (stereo not drawn) | ? | 26.7µM* | -2.7% | -28.9% | 2.0% | 28.2µM*
Cc1ccc(-c2csc(NC(=O)c3ccc(F)cc3)c2C(=O)O)cc1 | ? | -13.1% | 1.5% | ? | nt | 2.3%
SMILES | TDP1 cell CPT | PLK1 PBD block | KAT2A inh | TDP1 cell noCPT | TDP1 block | VDR inhibitor
CCc1nc2ccc(C(=O)NCCOc3ccc(OC)cc3)cn2c1N(C)C(=O)COc1ccccc1 | ? | -7.5% | nt | 4.4% | nt | nt
COC(=O)[C@]12CCCCC=C1N(Cc1ccccc1)C(=O)[C@H](CC(=O)NCc1cccc3ccccc13)C2 | ? | -2.7% | nt | 18.4µM* | nt | nt
CCOC(=O)c1c(NC(=O)C2=C(C)NC(=S)NC2c2ccc(F)cc2F)sc(C)c1C (stereo not drawn) | ? | -9.9% | -13.4% | ? | 8.1% | -19.0%
COCCNc1nc2cc(-c3ccsc3)sc2c(=O)n1C | ? | -13.7% | nt | -40.4% | nt | nt
Cc1ccc2c(c1)N(C(=O)c1ccc(F)cc1)C(C)(C)CC2(C)c1ccccc1 (stereo not drawn) | ? | nt | -12.2% | 20.6µM* | 1.0%[2.28 µM] | -15.1%
O=[N+]([O-])c1ccccc1C(=Nc1ccccc1)c1c(O)cc(O)cc1O | ? | -11.1% | nt | 18.4µM* | nt | nt
O=C1CCCN1CCCNc1nc(NCc2cccs2)nc2ccsc12 | 20.6µM* | -3.3% | nt | 16.4µM* | nt | nt
CCNC(=O)c1ccc2c(c1)C1C3CCC(C3)C1C(c1ccccc1)N2 (stereo not drawn) | ? | 1.1% | -3.8% | ? | 3.4% | -2.2%
CCc1nc2ccc(C(=O)NCc3ccc4c(c3)OCO4)cn2c1N(C)C(=O)Cc1ccccc1 | -35.8% | 4.0% | nt | 23.1µM* | nt | nt
CC(C)(C)OC(=O)C[C@@H]1C/C=C\C[C@@H](CC(=O)N(CCO)Cc2ccccc2)C(=O)NC[C@@H](c2ccccc2)OC1=O | 20.6µM* | -14.4% | -1.6% | ? | 1.7% | -1.1%
CC(=O)Nc1ccc(NC(=O)COC(=O)c2ccccc2OCc2cccc(Br)c2)cc1 | -25.8% | nt | nt | -18.6% | nt | nt
COc1cc(-c2cc(C)c3cccc(OC)c3n2)cc2c1OCCN(C(=O)Cn1nc(C)cc1C)C2 | 0.9%[9.04 µM] | nt | nt | -8.2% | nt | nt
CCn1c(C)c(C(=O)O)c2cc(OC)c3ccccc3c21 | -20.4% | -10.1% | -1.3% | 16.4% | nt | -7.5%
CCn1cc([N+](=O)[O-])c(C(=O)N2N=C(c3ccc(Cl)c(Cl)c3)CC2c2ccccc2O)n1 (stereo not drawn) | ? | 4.9% | -11.0% | ? | 7.0% | 6.9%
Cn1c(Cl)c(C(=O)Nc2ccccc2)c2ccccc21 | ? | -2.2% | -3.6% | ? | 2.1% | 13.9%
COc1cccc(OC)c1C(=O)Nc1cccc(NC(=O)c2cccs2)c1 | -3.7% | -7.2% | 4.3% | -30.0% | 4.2% | ?
CCCn1cnnc1CNC(=O)[C@H]1O[C@@H](n2cnc3c(N)ncnc32)[C@H](O)[C@@H]1O | 11.5% | -2.3% | nt | 7.3% | nt | nt
CN1CCN(c2cc(-c3ccoc3)ncn2)CC1 | 5.4% | nt | -8.0% | -1.6% | nt | ?

Bioassay records as filed in PubChem.
